# Compounds with a hit are over-represented: about 12% of the library has one in this group of screens.
# NS1 function inh: inhibitors of influenza NS1 protein function; AID 2326; Potency, µM (titrated, usually from 46.1 µM), inactives show at the highest dose activity, positive = more growth; actives 0.4% (n = 270,000); calls by dose curve; note: actives are rising curves; nearly all actives have a fitted effect of over 50% in size
#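 OD600 was taken as the measure of yeast growth restored by compound in an NS1-expressing S. cerevisiae strain. Cells had been washed out of glucose medium and diluted 1:100 into galactose -URA medium, pH 6.0.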
# Pf growth 96h: inhibits malaria parasite growth, 96 h; P. falciparum luciferase reporter growth, 96 h; Potency, µM (top dose mostly 28.7 µM), without a hit: at the top dose activity change, negative = inhibition, most hits filed as inhibitors; actives 6.9% (n = 320,000); AID 504834; note: % is set by controls: 0 for no effect and ±100 for the full control effect
#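 Erythrocytes infected with luciferase-expressing P. falciparum were dispensed at 2% hematocrit and 0.05% parasitemia (final), then incubated with compounds 96 hours at 37 C in 5% CO2. Luminescence after detection reagent addition reported growth.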
# Pf growth 48h: inhibits P. falciparum growth in the first generation, 48 h. P. falciparum luciferase growth in erythrocytes, 48 h. Potency, µM (titrated, usually from 28.7 µM), without a hit: top-dose activity change, negative = inhibition, usual class: inhibitors. actives 5.9% (n = 310,000). AID 504832; note: % is set by controls: 0 for no effect and ±100 for the full control effect
#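 First compound was added to culture medium, then infected red cells at 0.1% parasitemia and 2% hematocrit (final). After incubation at 37 C under 5% CO2, luciferase detection reagent was dispensed and light output recorded.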
# AMA1 RON2 block: inhibitors of Plasmodium falciparum AMA1-RON2 interaction | AlphaScreen AMA1-biotinylated RON2 peptide binding | Potency, µM (highest dose often 58.2 µM), inactives show at the top dose activity change, negative = inhibition, hits mostly inhibitors | actives 0.2% (n = 360,000) | AID 720542;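 note: 0% = vehicle wells and -100% = peptide control; nearly all actives have a fitted effect of over 45% in size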
#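 AMA1 (3D7) with his tag at 25 nM final met compounds first, then biotinylated RON2 peptide at 25 nM; detection used donor plus acceptor beads, 10 µg/mL apiece, read by AlphaScreen after 30 min at room temperature.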
# HCV inhibitor: blocks hepatitis C virus. Huh7.5.1 HCVcc-Cre infection, luciferase reporter, 44 h. Potency, µM (doses to about 41.8 µM), inactives show top-dose activity change, negative = inhibition, actives largely listed as inhibitors. actives 3.4% (n = 340,000); note: % is set by controls: 0 for no effect and ±100 for the full control effect
#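 Seed cells (1,000/well) for 4 h; treat with compound and infect with HCVcc-Cre, moi about 0.5. Incubate 44 h, then detect luciferase activity.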
# SARS PLpro yeast: SARS-CoV PLP inhibition in yeast; Potency, µM (series often up to 32.9 µM), for the others: top-dose activity, positive = growth rescue, most hits filed as activators; actives 0.19% (n = 330,000); S. cerevisiae expressing SARS-CoV PLpro, growth rescue; calls by dose curve; note: 0% is about no effect; nearly all actives have a fitted effect of over 55% in size
# An asterisk follows results filed as active; ? = inconclusive; nt = no result given; [ ] = remark or other dose. Unless noted, calls come from the whole dose curve; as a rule, active = well fitted curve in the direction sought with a large enough effect; inconclusive = small, poorly fitted or top-dose-only effect, or another doubt; inactive = no such curve, though single readings can be large; an effect the other way counts as inactive or inconclusive. Potency is the fitted concentration of half-maximal effect.
SMILES,NS1 function inh,Pf growth 96h,Pf growth 48h,AMA1 RON2 block,HCV inhibitor,SARS PLpro yeast
CC(C)(C)OC(=O)[C@H](Cc1ccccc1)NC(=O)c1[nH]cnc1C(=O)Nc1cccc(Cl)c1,?,?,?,123%,-2%[8.37 µM],3%
CC1=CC(C)C(C[N+]2(C)CCCCC2)C(C)C1 (centres undefined),0%,19%,?,-11%,4%,1%
CCN(Cc1nc2ccccc2c(=O)[nH]1)C(=O)c1cccc(S(=O)(=O)N2CCc3ccccc32)c1,nt,?,10µM*,39%,?,2%
S=C(NCC1CCCO1)N1CCN(Cc2ccccc2Cl)CC1 (centres undefined),nt,0%,-5%,-5%,-12%,-1%
COC(=O)[C@]12CCCCC=C1N(Cc1ccco1)C(=O)[C@H](CC(=O)NCCCN1CCCC1=O)C2,nt,nt,nt,8%,nt,nt
S=C(Nc1ccc(Br)cc1Cl)N1CCCC1,5%,2.1µM*,-3%,8%,24%,-3%
Nc1ccccc1Sc1c[nH]c2ccccc12,-17%,?,6%,-15%,-24%,1%
CN(C)C(CNC(=O)c1ccc(Cl)c(S(=O)(=O)N2CCCCCC2)c1)c1ccccc1 (centres undefined),nt,?,5.2µM*,-7%,6.3µM*,-2%
N=c1c(C(=O)NCC2CCCO2)cc2c(=O)n3ccccc3nc2n1Cc1ccc(Cl)cc1 (centres undefined),1%,?,10µM*,17%,?,2%
Cc1cccc(C)c1NC(=O)c1cc(S(=O)(=O)N2CCC3(CC2)OCCO3)ccc1F,nt,nt,nt,-2%,nt,nt
CCOC(=O)c1sc(NC(=O)c2ccc(S(=O)(=O)N(C)C)cc2)cc1C,-1%,5.2µM*,nt,-9%,11µM*,7%
COc1ccc(C(=O)Nc2cc(-c3ccccc3)nn2-c2ccccc2F)cc1,nt,?,?,43%,?,8%
CC(=O)c1ccc(-c2ccc(C(=O)NC3CCCCCC3)o2)cc1,nt,?,?,-3%,10%,0%
Cn1c(-c2ccccc2)c(C(=O)CCl)c2ccccc21,-7%,-27%,?,17%,5.6µM*,-2%
CCC(=O)Nc1cc(-c2nn(C)c(=O)c3ccccc23)ccc1N1CCCCC1,-6%,75%,5.2µM*,48%,4%,-1%
CCOC(=O)c1ccc(N=C2SC(C(=O)NC)CC(=O)N2Cc2ccc(F)cc2)cc1 (centres undefined),nt,1.7µM*,-25%,-5%,24%,-3%
COc1ccc(C)cc1NC(=O)C(c1ccccc1)N1CCN(CC(=O)N2CCCC2)CC1 (centres undefined),nt,12µM*,12µM*,-4%,?,-2%
C#CC1(NC(=O)NCCCC)CCCCC1,5%,46%,34%,18%,10%,2%
CCOc1ccc(C(C(=O)NCC2CCCO2)N(C(=O)c2snc(C(N)=O)c2N)c2ccccc2F)cc1 (centres undefined),5%,?,?,-14%,?,-1%
COc1ccc(N=Nc2cc(C)c(O)c(CN3CCCCC3)c2)cc1,-1%,0.26µM*,0.26µM*,20µM*,-16%,1%
O=C(NCC(=O)N(c1ccc(F)cc1)C(C(=O)NC1CCCCC1)c1cccnc1)c1ccco1 (centres undefined),-6%,-10%,5%,7%,18%,-9%
COc1cc(C(CCN2CCCC(C)C2)c2c(OC)cc(OC)c3c2OC(=O)CC3c2ccc(N(C)C)cc2)cc(OC)c1OC (centres undefined),-55%,10µM*,9.3µM*,20µM*,32%,-1%
Cc1ccc(Nc2nc(N/N=C/c3c[nH]c4ccccc34)nc(N3CCOCC3)n2)cc1,?,?,?,6%,?,-72%
COC(=O)C(C)Oc1ccc(-c2nccc(-c3ccccn3)n2)cc1 (centres undefined),-6%,113%,-9%,10%,-9%,0%
O=C1CC(N2CCN(Cc3ccc4c(c3)OCO4)CC2)C(=O)N1Cc1ccc(N2CCCC2=O)cc1 (centres undefined),-8%,9.3µM*,?,-10%,-15%,-4%
SMILES,NS1 function inh,Pf growth 96h,Pf growth 48h,AMA1 RON2 block,HCV inhibitor,SARS PLpro yeast
O=c1[nH]c(C2CCN(S(=O)(=O)c3ccccc3C(F)(F)F)CC2)nc2c1nnn2Cc1cccc(F)c1,16%,?,2.6µM*,-16%,-7%,3%
CCc1ccc(C(=O)COC(=O)CNC(=O)C2CCCCC2)cc1,nt,101%,112%,-10%,2%,-6%
CC(=O)c1ccc(NC(=O)COC(=O)c2nc(Cl)ccc2Cl)cc1,nt,37%,4%,15%,10%,-1%
Cc1ccc(Cn2c(O)c(N=O)c3ccccc32)cc1,-54%,?,?,-4%,2%,1%
CC(=O)N1c2ccc(S(=O)(=O)N3CCC(C(=O)N4CCCCC4)CC3)cc2CC1C (centres undefined),-8%,?,?,-8%,?,4%
Cc1ccccc1OCC(=O)Nc1ccccc1N1CCCCC1,-46%,10µM*,?,8%,?,-17%
COc1cc(C(=O)NCC2CCCCC2)cc(OC)c1OC,-1%,?,?,9%,27%,2%
COC(=O)[C@@H]1C[C@@]2(O)[C@@H](O)[C@@H](O)[C@@H](O)C[C@H]2N1Cc1cc(OC)cc(OC)c1,7%,27%,40%,18%,0.5µM*,-1%
O=C(O)CCn1c(SCCOc2ccccc2)nc2ccccc21,-16%,12µM*,17%,-3%,18%,1%
Cc1ccc(S(=O)(=O)Nc2c(C)cc(C)nc2Cl)cc1,-3%,2.6µM*,24%,12%,3%,0%
Cc1cc(C(F)(F)F)nc(SCC(=O)Nc2c(C)n(C)n(-c3ccccc3)c2=O)n1,-1%,-21%,16%,-1%,-2%,-7%
CCc1nc(N2CCC3(CC2)OCCO3)c2nnn(Cc3ccccc3)c2n1,nt,0%,?,0%,?,3%
COc1cccc(CC2(CO)CCCN(Cc3cc(F)ccc3-n3cccn3)C2)c1 (centres undefined),1%,36%,13µM*,-15%,?,-2%
COCCNCc1nc2sc(C)c(-c3ccccc3)c2c(=O)[nH]1,-3%,2%,4%,93%,-23%,1%
CN(C)S(=O)(=O)Oc1ccc(C(=O)Nc2cccc(Cl)c2)cc1,-10%,0%,0%,7%,-4%,0%
COC(=O)[C@@]1(Cc2ccc(F)cc2)[C@H]2c3cc(C(=O)N4CCCC4)n(CCO)c3C[C@H]2CN1C(=O)c1ccccc1,-11%,6.6µM*,3.7µM*,-4%,?,12%
CN(CC(=O)Nc1cccc(F)c1)CC(=O)Nc1ccccc1-c1ccccc1,nt,nt,nt,24%,?,-1%
CCCCN(CC)S(=O)(=O)c1ccc2c(c1)CCCN2C(C)=O,-9%,13µM*,?,13%,-6%,3%
